We go through nine compounds from PubChem BioAssay (Tox21).

The nature of test [1]: qHTS assay to identify small molecule antagonists of the thyroid receptor (TR) signaling pathway - cell viability counter screen (AID 743064). Also: nearly all actives have a fitted effect of over 50% in size. Also: potency is read from the fitted curve at half-maximal effect. The essentials:
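GH3.TRE-Luc rat pituitary cells dosed after 4 hr plating, co-stimulated with T3 at 1 nM final, incubated 23.5 h at 37 C. Viability measured in the same wells by CellTiter-Fluor fluorescence after 30 min further at 37 C.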
(In general: Quantitative high-throughput screening tests each substance at several concentrations.)

The test system of test [2] is thyroid hormone receptor (rat, GH3 cells). Briefly: qHTS assay to identify small molecule agonists of the thyroid receptor (TR) signaling pathway (AID 743066; calls by dose curve).
Test [3] addresses Estrogen receptor (Homo sapiens) (UniProt P03372). In words: qHTS assay to identify small molecule antagonists of the estrogen receptor alpha (ER-alpha) signaling pathway (AID 743069; active = well fitted curve in the direction sought with a large enough effect in the signal ratio in the repeat runs, not every such curve was filed as active; inconclusive = weak or mixed curves, or effect the other way; inactive = no such curve, though single readings can be large or run the other way; the % refers to the signal ratio; also: potency is read from the fitted curve at half-maximal effect). The method in brief: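 Reporter cells (ER-alpha-bla, HEK293 background) are conditioned overnight in stripped-serum medium (2% charcoal-stripped FBS). Compound and 17beta-estradiol exposure runs 18 hr at 37C, 5% CO2.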

Test [4] in a line: qHTS assay to identify small molecule antagonists of the estrogen receptor alpha (ER-alpha) signaling pathway - cell viability counter screen (AID 743074; calls by dose curve;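 also: HEK293 cells carrying ER-alpha-UAS-bla reporter stimulated with 17beta-estradiol; nearly all actives have a fitted effect of over 45% in size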; also: potency is read from the fitted curve at half-maximal effect).
Test [5] deals with Estrogen receptor (Homo sapiens) (UniProt P03372). Briefly: qHTS assay to identify small molecule agonists of the estrogen receptor alpha (ER-alpha) signaling pathway (AID 743075; calls by dose curve;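 also: HEK293 GripTite cells with ER-alpha and UAS-driven beta-lactamase reporter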; also: potency is read from the fitted curve at half-maximal effect).
Chain of Estrogen receptor (Homo sapiens) (P03372 whole entry, looked up): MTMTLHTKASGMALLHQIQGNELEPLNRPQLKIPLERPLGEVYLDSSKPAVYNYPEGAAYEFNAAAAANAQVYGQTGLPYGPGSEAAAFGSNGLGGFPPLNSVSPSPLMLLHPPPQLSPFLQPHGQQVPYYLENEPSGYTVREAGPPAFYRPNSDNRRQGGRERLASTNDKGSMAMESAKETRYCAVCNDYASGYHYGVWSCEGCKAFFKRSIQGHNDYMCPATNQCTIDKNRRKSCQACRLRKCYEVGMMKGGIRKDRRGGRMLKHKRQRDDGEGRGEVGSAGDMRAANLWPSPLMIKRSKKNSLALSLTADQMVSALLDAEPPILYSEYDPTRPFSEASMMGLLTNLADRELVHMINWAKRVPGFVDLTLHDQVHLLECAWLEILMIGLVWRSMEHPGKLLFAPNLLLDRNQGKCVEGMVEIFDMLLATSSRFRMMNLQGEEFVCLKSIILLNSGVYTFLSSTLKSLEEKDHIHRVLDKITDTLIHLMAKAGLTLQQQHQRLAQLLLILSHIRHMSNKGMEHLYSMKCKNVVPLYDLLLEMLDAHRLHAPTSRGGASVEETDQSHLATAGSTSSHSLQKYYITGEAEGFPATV
The target is the same in test [6]. Briefly: qHTS assay to identify small molecule agonists of the estrogen receptor alpha (ER-alpha) signaling pathway using the BG1 cell line (AID 743079). Also: nearly all actives have a fitted effect of over 20% in size. Also: potency is read from the fitted curve at half-maximal effect. The conditions noted are these: BG1Luc4E2 cells, ERE-luciferase agonist, 22 h; activation: at 70.3 µM (top of the series).
The nature of test [7]: qHTS assay to identify small molecule antagonists of the estrogen receptor alpha (ER-alpha) signaling pathway using the BG1 cell line (AID 743080; calls by dose curve;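 also: BG1 cells stimulated with 17beta-estradiol alongside compound; nearly all actives have a fitted effect of over 25% in size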). The essentials:
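Quantitative HTS on the Tox21 10K library: BG1 cells with endogenous ER-alpha and ERE-luciferase reporter, 17beta-estradiol stimulation, 21.5 h compound exposure, luminescence endpoint with parallel fluorescence cytotoxicity counter-read.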

A short description of test [8]: qHTS assay to identify small molecule antagonists of the estrogen receptor alpha (ER-alpha) signaling pathway using the BG1 cell line - cell viability counter screen (AID 743081).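 Also: compound given together with 17beta-estradiol as the ER stimulus; nearly all actives have a fitted effect of over 45% in size.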 Also: potency is read from the fitted curve at half-maximal effect.
The target of a further test is Aromatase (Homo sapiens) (UniProt P11511). Briefly: qHTS assay to identify aromatase inhibitors (AID 743083). Also: nearly all actives have a fitted effect of over 55% in size. Also: potency is read from the fitted curve at half-maximal effect.
Chain of Aromatase (Homo sapiens) (P11511 whole entry, looked up): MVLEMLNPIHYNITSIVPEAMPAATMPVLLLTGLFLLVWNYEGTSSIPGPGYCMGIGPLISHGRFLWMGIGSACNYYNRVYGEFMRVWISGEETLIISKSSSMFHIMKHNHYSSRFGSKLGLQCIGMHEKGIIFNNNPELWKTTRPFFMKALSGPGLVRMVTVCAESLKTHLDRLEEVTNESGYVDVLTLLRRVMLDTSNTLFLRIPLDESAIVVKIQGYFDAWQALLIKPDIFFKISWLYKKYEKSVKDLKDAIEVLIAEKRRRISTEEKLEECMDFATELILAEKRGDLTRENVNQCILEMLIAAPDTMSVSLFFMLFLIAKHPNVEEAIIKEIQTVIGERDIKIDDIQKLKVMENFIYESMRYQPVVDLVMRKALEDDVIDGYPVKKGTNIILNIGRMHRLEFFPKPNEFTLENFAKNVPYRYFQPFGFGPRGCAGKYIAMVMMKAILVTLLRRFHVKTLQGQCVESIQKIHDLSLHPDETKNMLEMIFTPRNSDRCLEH
Test [9] in a line: qHTS assay to identify aromatase inhibitors - cell viability counter screen (AID 743084).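 Also: cells stimulated with testosterone during compound exposure; nearly all actives have a fitted effect of over 55% in size.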 Also: potency is read from the fitted curve at half-maximal effect.
Test [10] concerns the target Aryl hydrocarbon receptor (Homo sapiens) (UniProt P35869). Briefly: qHTS assay to identify small molecule that activate the aryl hydrocarbon receptor (AhR) signaling pathway (AID 743085).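 Also: HG2L7.5c1 human HepG2 liver cells with stably integrated DRE-driven firefly reporter; nearly all actives have a fitted effect of over 15% in size.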 The essentials: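 HepG2 cells stably carrying a 20-DRE firefly luciferase reporter (HG2L7.5c1) treated with compound for 24 hr at 37C. Luciferase read by ONE-Glo luminescence, with CellTiter-Fluor viability read first.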

Test [11] in a line: qHTS assay to identify small molecule that activate the aryl hydrocarbon receptor (AhR) signaling pathway - cell viability counter screen (AID 743086). Also: nearly all actives have a fitted effect of over 45% in size. Also: potency is read from the fitted curve at half-maximal effect. The essentials:
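HepG2-AhR-luc (HG2L7.5c1) cells, 4000/well, treated 24 h at 37 C with compound; viability measured as CellTiter-Fluor fluorescence after 30 min in the same wells as the luciferase read.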

A short description of test [12]: qHTS assay to identify small molecule antagonists of the peroxisome proliferator-activated receptor gamma (PPARg) signaling pathway - cell viability counter screen (AID 743194). Also: nearly all actives have a fitted effect of over 55% in size. Also: potency is read from the fitted curve at half-maximal effect. Particulars: Potency: co-treated with 50 nM rosiglitazone unless noted. The essentials: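 Cytotoxicity counter screen in PPARg-bla HEK293H cells, same wells as reporter assay. Compounds plus 50 nM rosiglitazone (final) for 17 h at 37 C, then viability read by CellTiter-Glo luminescence.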

A short description of test [13]: qHTS assay for small molecule agonists of the antioxidant response element (ARE) signaling pathway (AID 743202; active = well fitted activation curve with a large enough effect in the signal ratio in the repeat runs, not every such curve was filed as active; inconclusive = weak or mixed curves, or effect the other way; inactive = no such curve, though single readings can be large or run the other way; the % refers to the signal ratio). The method in brief:
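Agonist mode reporter screen: HepG2 cells with ARE-controlled beta-lactamase are incubated with test compounds for 16 h at 37 C, and beta-lactamase activity is measured as fluorescence of cleaved B/G FRET substrate.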

Test [14] can be described thus: qHTS assay for small molecule agonists of the antioxidant response element (ARE) signaling pathway - cell viability counter screen (AID 743203; calls by dose curve; also: nearly all actives have a fitted effect of over 55% in size; also: potency is read from the fitted curve at half-maximal effect). The essentials:
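Compounds in DMSO were pinned onto ARE-bla HepG2 cells plated 5 hrs earlier at 2,000 cells/well. Sixteen hours later at 37C/5% CO2, CellTiter-Glo was added and luminescence measured after 30 min at room temperature.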

Test [15] is described as follows: qHTS assay for small molecule activators of the heat shock response signaling pathway - cell viability counter screen (AID 743209). Also: nearly all actives have a fitted effect of over 50% in size. Also: potency is read from the fitted curve at half-maximal effect. The method in brief:
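Counter screen for cytotoxicity in HeLa HSE-bla reporter cells. Treatment was 5 h at 37 C; viability was detected by luminescent ATP assay (CellTiter-Glo) in the same wells as the beta-lactamase read.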

Test [16] can be described thus: qHTS assay to identify small molecule antagonists of the thyroid receptor (TR) signaling pathway (AID 743065). Also: nearly all actives have a fitted effect of over 55% in size. Also: potency is read from the fitted curve at half-maximal effect. The method in brief:
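GH3.TRE-Luc rat pituitary cells (two TREs driving luciferase) were dosed with compound, then stimulated with 1 nM T3 (final) for 23.5 h at 37 C. ONE-Glo luminescence was the read-out, with CellTiter-Fluor fluorescence as the cytotoxicity counter-screen.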

Test [17] deals with Peroxisome proliferator-activated receptor gamma (Homo sapiens) (UniProt P37231). Briefly: qHTS assay to identify small molecule agonists of the peroxisome proliferator-activated receptor gamma (PPARg) signaling pathway (AID 743094; active = well fitted activation curve with a large enough effect in the signal ratio in the repeat runs, not every such curve was filed as active; inconclusive = weak or mixed curves, or effect the other way; inactive = no such curve, though single readings can be large or run the other way; the % refers to the signal ratio; also: potency is read from the fitted curve at half-maximal effect). The method in brief: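 Following 5 h plating at 37C, PPARg-bla HEK293H cells receive compound or DMSO for 17 h; fluorescence intensity is recorded after LiveBLAzer B/G loading for 1 h at room temperature.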
Chain of Peroxisome proliferator-activated receptor gamma (Homo sapiens) (P37231 whole entry, looked up): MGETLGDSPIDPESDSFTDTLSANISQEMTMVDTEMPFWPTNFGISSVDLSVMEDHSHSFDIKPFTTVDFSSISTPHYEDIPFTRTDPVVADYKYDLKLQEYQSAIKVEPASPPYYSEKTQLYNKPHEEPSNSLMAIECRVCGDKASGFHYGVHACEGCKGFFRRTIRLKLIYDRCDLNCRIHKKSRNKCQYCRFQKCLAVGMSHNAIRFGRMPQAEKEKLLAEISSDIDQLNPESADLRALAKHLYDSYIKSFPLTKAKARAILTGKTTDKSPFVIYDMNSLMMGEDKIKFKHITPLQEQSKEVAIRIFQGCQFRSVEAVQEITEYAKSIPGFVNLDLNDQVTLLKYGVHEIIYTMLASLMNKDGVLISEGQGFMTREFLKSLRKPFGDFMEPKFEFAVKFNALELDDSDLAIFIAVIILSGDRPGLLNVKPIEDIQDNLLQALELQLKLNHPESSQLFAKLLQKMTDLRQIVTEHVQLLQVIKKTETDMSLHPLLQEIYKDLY

The target is the same in test [18]. Briefly: qHTS assay to identify small molecule antagonists of the peroxisome proliferator-activated receptor gamma (PPARg) signaling pathway (AID 743191; calls by dose curve; also: nearly all actives have a fitted effect of over 30% in size). The method in brief:
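GeneBLAzer PPARg UAS-bla HEK293H cells, 5 h post-plating, exposed to compounds 17 h at 37C. LiveBLAzer B/G FRET substrate added for 1 h at room temperature; beta-lactamase reporter read by fluorescence intensity.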

“And” between values parts separate entries of the source, which are not always exact repeats. Equal entries are not always repeated. A structure can be active in one record and inactive in another. The source made the active and inactive calls. Unless noted, calls follow the shape of the dose curve; as a rule, active = well fitted curve in the direction sought with a large enough effect in the repeat runs; inconclusive = weak or mixed curves; inactive = no such curve, though single readings can be large; an effect the other way counts as inactive or inconclusive.
% is scaled to controls: 0 for no effect and ±100 for the full control effect.

Chain of Aryl hydrocarbon receptor (Homo sapiens) (P35869 whole entry, looked up): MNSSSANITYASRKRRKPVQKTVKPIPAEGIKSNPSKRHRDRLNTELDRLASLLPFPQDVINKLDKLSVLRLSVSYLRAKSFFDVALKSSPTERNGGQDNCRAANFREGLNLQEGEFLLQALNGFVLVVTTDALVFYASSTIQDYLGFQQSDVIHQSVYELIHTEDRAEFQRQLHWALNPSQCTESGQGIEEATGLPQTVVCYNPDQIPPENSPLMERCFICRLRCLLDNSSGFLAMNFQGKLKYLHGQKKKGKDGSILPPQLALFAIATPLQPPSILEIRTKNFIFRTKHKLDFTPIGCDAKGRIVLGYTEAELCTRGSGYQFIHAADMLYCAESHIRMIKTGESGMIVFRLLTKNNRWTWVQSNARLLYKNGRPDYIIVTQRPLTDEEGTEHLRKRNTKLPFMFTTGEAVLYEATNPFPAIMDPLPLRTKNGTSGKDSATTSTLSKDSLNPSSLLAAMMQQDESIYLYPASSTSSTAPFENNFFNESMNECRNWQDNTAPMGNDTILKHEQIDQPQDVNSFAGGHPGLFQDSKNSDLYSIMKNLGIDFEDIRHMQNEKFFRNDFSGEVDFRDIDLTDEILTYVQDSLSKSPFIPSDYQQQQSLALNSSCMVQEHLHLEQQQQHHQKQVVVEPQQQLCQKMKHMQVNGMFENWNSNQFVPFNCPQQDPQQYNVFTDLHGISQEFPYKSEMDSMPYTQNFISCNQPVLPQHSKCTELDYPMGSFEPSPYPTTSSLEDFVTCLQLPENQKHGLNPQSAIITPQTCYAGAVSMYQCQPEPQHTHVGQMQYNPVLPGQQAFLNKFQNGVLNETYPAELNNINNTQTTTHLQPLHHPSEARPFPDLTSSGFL

For the compound `O=C(O)[C@H](O)[C@@H](O)C(=O)O`, the Potency result in test [1], in [2], in test [3], in [4], in [5] and in test [6] was “inactive” in each case. The Potency entry (in [7]; in test [8]; with Aromatase (Homo sapiens); in test [9]; in test [10]; in [11]) was “inactive” throughout. The Potency result in [12], in test [13], in test [14] and in [15] was “inactive” throughout.

As to `CCN(CC)C(=S)S`, the Potency was 1.19 µM (active) in test [1]; 8.71 µM (active) and 7.65 µM (active) and 4.86 µM (active) in test [9]; “inactive and 19.2 µM (active) and 30.6 µM (active)” in test [11]; 6.98 µM (active) and 2.75 µM (active) in [15]. The Potency result in test [2], in [3], in [4], in [5], in test [6] and in test [8] was “inactive” throughout. Further, the Potency result in [10], in test [12] and in test [14] was “inactive” each time.

Consider `CCC[CH2][Sn]([CH2]CCC)([CH2]CCC)[O][Sn]([CH2]CCC)([CH2]CCC)[CH2]CCC`, for which the activity change, negative = cytotoxic in [1] is 15.8% [at 8.44 µM] (inactive). Also, in test [16], the activity, negative = inhibition was 7.29% [at 8.44 µM] (inactive). Besides, the Potency is 0.852 µM (active) in [4]; 2.67 µM (active) with Aromatase (Homo sapiens); 2.12 µM (active) in test [9]; 2.67 µM (active) in test [11]; 676 nM (active) in test [17]; 427 nM (active) in test [12]. For the same compound, the Potency in test [15] was 380 nM (active). The activation in test [10] was -11.8% [at 8.47 µM] (inactive).

Consider `CC[C@H](C)[C@H]1O[C@]2(C=C[C@@H]1C)C[C@@H]1C[C@@H](C/C=C(\C)[C@@H](O[C@H]3C[C@H](OC)[C@@H](O[C@H]4C[C@H](OC)[C@@H](NC)[C@H](C)O4)[C@H](C)O3)[C@@H](C)/C=C/C=C3\CO[C@@H]4[C@H](O)C(C)=C[C@@H](C(=O)O1)[C@]34O)O2`, for which the Potency in test [1] is 1.22 µM (active); in test [3], 30.9 µM [cytotoxic] (active); in test [4] it was 13.8 µM (active); in test [8], 30.6 µM (active); with Aromatase (Homo sapiens), 4.86 µM (active); in test [9] it was 9.69 µM (active). Further, the Potency in [11] was 4.33 µM (active); in test [12], 2450 nM (active); in test [14], 4.33 µM (active); in [15] it was 13800 nM (active). Besides, the Potency entry in test [10] is “inactive”.

In the case of `COc1ccc(Cc2nccc3cc(OC)c(OC)cc23)cc1OC`, the Potency result (in test [1]; in test [2]; in test [4]; in [8]; with Aromatase (Homo sapiens); in test [9]) was “inactive” each time. For the same compound, the Potency result in test [17], in test [12], in test [14] and in test [15] was “inactive” throughout.

As for `Cc1ccccc1OP(=O)(Oc1ccccc1C)Oc1ccccc1C`, the Potency was 54.7 µM (active) in test [1], 54.7 µM (active) in test [16] and 3.87 µM (active) in test [6]. Further, the Potency entry in [5], in test [7], in [8], in test [9], in test [11] and in test [17] was “inactive” throughout. The Potency entry in test [18] and in test [15] was “inactive” throughout.

As to `CCC(OC(C)=O)C(CC(C)NC)(c1ccccc1)c1ccccc1` (configuration not stated), the Potency in [1] was 19.5 µM (active); in test [16], 19.5 µM (active); in test [11] it was 69.2 µM (active); in test [14], 77.6 µM (active). In addition, the Potency entry in test [5], in test [10] and in [15] was “inactive” each time.

Turning to `CC(=O)[O-].CC(=O)[O-].O.O.[Zn+2]`, the Potency result (in test [1]; in test [2]; in [8]; with Aromatase (Homo sapiens); in test [9]; in [10]) was “inactive” in each case. The Potency entry in test [11], in [12], in test [13], in test [14] and in test [15] was “inactive” each time.

In the case of `CC[C@]1(O)CC[C@H]2[C@@H]3CCC4=CCCC[C@@H]4[C@H]3CC[C@@]21C`, the Potency result in [1], in test [4], in test [7], in [8], in test [10] and in [18] was “inactive” throughout. Also, the Potency entry in test [12], in [13], in [14] and in [15] was “inactive” each time. Moreover, the figures for the Potency in test [16] and in [5] were 8.41 µM (active) and 0.5 nM [inconclusive] (active), respectively. The activation in test [6] is 5.41% (active).
